D1 agonist = agonists of human D1 dopamine receptor. P21728. HEK293 T-REx D1 cells, calcium flux, agonist mode. activation, % at 2 µM. 1% of 360,000 active. AID 504660; in the data active = activation above about 30%; note: 0% is about no effect
Target sequence (P21728 whole entry, looked up): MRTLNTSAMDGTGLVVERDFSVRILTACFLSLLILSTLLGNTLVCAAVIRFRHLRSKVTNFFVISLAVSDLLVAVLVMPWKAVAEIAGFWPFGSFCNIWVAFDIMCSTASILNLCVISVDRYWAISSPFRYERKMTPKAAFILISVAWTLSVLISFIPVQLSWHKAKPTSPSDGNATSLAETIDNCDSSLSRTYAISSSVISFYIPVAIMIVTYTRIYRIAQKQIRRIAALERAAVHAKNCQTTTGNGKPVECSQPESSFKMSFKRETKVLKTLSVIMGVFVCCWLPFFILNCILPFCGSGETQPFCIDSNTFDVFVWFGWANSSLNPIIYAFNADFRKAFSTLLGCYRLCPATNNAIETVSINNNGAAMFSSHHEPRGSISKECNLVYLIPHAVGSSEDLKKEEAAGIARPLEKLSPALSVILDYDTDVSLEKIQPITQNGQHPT
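Inducible HEK293 T-REx D1 cells, force-coupled to calcium signalling, were plated at 4000 cells/well with tetracycline and held overnight at 30 C. After no-wash calcium dye loading, compound-evoked calcium rise over 180 s flagged agonists.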
ERG Ets-DNA blk = inhibitors of human ERG Ets domain-DNA interaction; fluorescence polarization, His-ERG Ets domain / labelled DNA; Potency, µM (doses to about 76.9 µM), without a hit: top-dose FP activity, negative = inhibition, actives largely listed as inhibitors; 0.028% of 370,000 active; AID 624246; active = well fitted inhibition curve with a large enough effect in the polarisation, with a control signal flat; inconclusive = small, poorly fitted or top-dose-only effect, or effect the other way, or a change in a side signal; inactive = no such curve, though single readings can be large or run the other way; the % refers to the polarisation;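 note: polarization taken with two DNA probes labelled with fluorescein and Texas red; potency is the fitted concentration of half-maximal effect; % of control where 0% means no effect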
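His-tagged ERG Ets domain (1 uM in the protein solution; 300mM KCl, 50mM Tris-HCl, 1mM EDTA, 1mM DTT, pH 7.5) received compound, then a probe mix of 5 nM fluorescein-DNA and 100nM Texas-615-DNA. Fluorescence polarization was read for both dyes.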
DRD3 antagonist = blocks the human D3 dopamine receptor; P35462; D3R cells, DiscoveRx beta-arrestin luminescence, antagonist mode; hits give low values; max response, negative = inhibition, %; 2.5% of 360,000 active; in the data active = max response below about -50%; inconclusive = no clear call, values can overlap the other calls; note: % is set by controls: 0 for no effect and ±100 for the full control effect
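Cells expressing the human receptor were seeded at 1500 cells/well, incubated overnight at 37 degrees C in 5% CO2, then exposed to library compounds with dopamine controls for 90 minutes at 37 degrees C before luminescent detection.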
DRD3 agonist = agonists of human D3 dopamine receptor; P35462; max activation, %; 0.58% of 410,000 active; D3R DiscoveRx beta-arrestin cells, luminescence, 90 min; in the data active = max activation above about 30%; note: 0% is about no effect
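Agonist-mode cell screen: cells plated at 1500/well and incubated overnight at 37 °C, then exposed to library compounds for 90 min at 37 °C. Detection reagent was added for 30–60 min at room temperature, and luminescence was read.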
D1 antagonist = blocks dopamine activation of the human D1 receptor | 3.2% of 360,000 active | activity change, negative = inhibition, % at 10 µM | AID 504652 | HEK293 TREx D1 cells, calcium flux, dopamine EC80; hits give low values | P21728; in the data active = activity change below about -30%; note: % is set by controls: 0 for no effect and ±100 for the full control effect
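HEK293 T-REx cells expressing inducible, force-coupled D1 receptor; no-wash Ca dye, 30–90 min RT. Cmpd → 180 s read at 1 Hz → EC80 DA → 180 s read.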
D1 PAM = human D1 dopamine receptor positive modulation | P21728 | HEK293 TREx D1 cells, calcium flux, dopamine EC20 potentiation | potentiation, % at 10 µM | 0.036% of 360,000 active | AID 504651; in the data active = potentiation above about 30%; note: 0% is about no effect
* = called active by the depositor; ? = inconclusive; / = no result given; ! = a repeat was not active; [ ] = dose if it differs, or a comment. Compounds with a hit are over-represented: about 6.1% of the library has one in this group of screens.

SMILES | D1 agonist | ERG Ets-DNA blk | DRD3 antagonist | DRD3 agonist | D1 antagonist | D1 PAM
CC(C)CNC(=O)C(=O)NN=C1CCCCCC1 | 2 | 5% | 13 | 2 | -7 | -3
Cc1ccc(COCCN2CCN(S(=O)(=O)c3ccccc3)CCC2=O)cc1 | 1 | 18% | 9 | 7 | -41* | -6
COc1ccc(C2(C)NC(=O)N(CC3CCCCC3)C2=O)cc1 (stereo unspecified) | 12 | -8% | 16 | -2 | -52* | -5
CN1CCCC1CCNS(=O)(=O)c1ccc(Br)cc1 (stereo unspecified) | 6 | 6% | 0 | 3 | -33* | -13
Cc1oc(-c2ccccc2F)nc1CN1CCC(C(=O)NCCC2=CCCCC2)CC1 | 8 | 10% | -57* | -2 | -3 | -6
CCOC(=O)c1cc2cc(CC(=O)c3ccc(OCC)cc3O)ccc2o1 | 16 | -2% | -1 | -2 | -23 | -4
O=C(Nc1ccc(Cl)cc1)Nc1nc(-c2sccc2Br)cs1 | 2 | 13% | 0 | 7 | 1 | -2
Nc1ccn([C@@H]2O[C@H](CNS(=O)(=O)c3cc4ccccc4s3)[C@@H](O)[C@H]2O)c(=O)n1 | / | / | -28 | -3 | / | /
O=C(CSc1ccc2ccccc2n1)NCCC1=CCCCC1 | 2 | -9% | -13 | 2 | 9 | -6
CN(Cc1ccccc1)S(=O)(=O)c1ccc(NC(=O)C2CCCCC2C(=O)O)cc1 (stereo unspecified) | / | 4%[15.4 µM] | 17 | -13 | / | /
CC(=O)N1CCN(S(=O)(=O)c2cccc(C(=O)OCC(=O)Nc3c(Cl)cccc3C(F)(F)F)c2)CC1 | / | 2% | 18 | -14 | / | /
O=[N+]([O-])c1ccc(-n2cccc2/C=N/Nc2nc(N3CCCCC3)nc(N3CCCCC3)n2)cc1 | 0 | / | / | / | -4 | -4
Cc1ccc2c(c1)-c1nc(-c3ccc4c(c3)NC(=O)CO4)cc(-c3ccc(F)cc3)c1CO2 | 0 | -1% | / | 9 | 5 | -3
Cc1cc(C(=O)NCc2cccc(Br)c2)c2c(C)nn(-c3ccccc3)c2n1 | 6 | 4% | / | -7 | -4 | 2
Cc1ccc(-n2cc(-c3ccccc3)c3c(=O)[nH]cnc32)cc1 | 1 | 7% | 10 | 0 | -66* | -19
COc1ccc(CC2(CO)CCN(CC3=Cc4cc(Cl)ccc4OC3)CC2)cc1 | 1 | -6% | -75* | -13 | 12 | -3
CC(Oc1ccccc1)C(=O)N=C1SC2CS(=O)(=O)CC2N1Cc1ccc(F)cc1 (stereo unspecified) | 4 | 2% | 1 | 3 | -3 | 2
Cc1ccc(S(=O)(=O)NCCC(=O)OCC(=O)Nc2cccc(Cl)c2)cc1 | 7 | 2% | -26 | -4 | -42* | -5
COC(c1ccccc1)c1nnc(CCC(=O)N2CCCCCCC2)o1 (stereo unspecified) | 1 | -5% | -16 | 12 | 10 | -2
COc1ccc(N2CCN(Cc3cc4c(cc3Br)OCCO4)CC2)cc1 | 8 | -10% | -13 | -23 | -5 | /
Cc1ccsc1/C=C/C1=NCCCN1C | 2 | -6% | -52*! | -45 | 7 | -6
Cc1ccc(-n2nnnc2CNC(=O)C(=O)c2c[nH]c3ccccc23)cc1C | / | / | -8 | 4 | / | /
CC(=O)c1ccc(OCC(O)CN2CCOCC2)cc1 (stereo unspecified) | 1 | 7% | -7 | -4 | -35* | -3
CCOC(=O)c1ccc(NC(=O)CN2C(=O)C(C)(C)c3ccccc32)cc1 | 7 | -7% | / | -2 | -9 | -2
CCOC(=O)C1CCN(C(=O)c2ccc3c(c2)N=C(CC)c2cc(C)ccc2S3)CC1 | -1 | -4% | / | -9 | 0 | -1
O=C(CNc1ccccc1Cl)Nc1cc(S(=O)(=O)N2CCOCC2)ccc1Cl | 2 | -1% | -10 | 0 | -33* | 1
Nc1nccnc1C(=O)OCC(=O)NC1CCCc2ccccc21 (stereo unspecified) | -1 | 6% | 2 | 0 | 7 | -4
CC(C)CN(C(=O)COC(=O)CNC(=O)c1sc2ccccc2c1Cl)C1CCS(=O)(=O)C1 (stereo unspecified) | 1 | 7% | 24 | -6 | 1 | 4
CC(C)(C)n1nnnc1C(c1ccccc1OC(F)(F)F)N1CCN(C/C=C/c2ccccc2)CC1 (stereo unspecified) | / | / | -24 | -17 | / | /

Screens: PubChem, National Center for Advancing Translational Sciences (NCATS)
